From PubChem BioAssay come the findings set out here.

In assay [1] the test system is Human papillomavirus type 1a protein E7 (residues 44-93). The assay can be described thus: small molecules binding HPV E7 44-93 – biochemical, small-molecule microarray, residues 44-93, 635 nm fluorescence, primary screen (AID 1108).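 Note: E7 fragment applied at 1 µg/mL in TBST for 1 h at 4 C; score combines spot fluorescence with its signal to noise ratio.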 As to conditions: fluorescence 635 nm, higher = more signal.
A short description of assay [2]: hepatitis C replication reporter changes, two-sided – Huh7 cells, luciferase reporter, HCV replication inhibitor project, primary screen (AID 1109).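 Note: huh7 hepatoma cells harbouring a luciferase neomycin HCV replicon reporter; luciferase luminescence as measure of HCV replicon replication; test concentration not given here.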 As to conditions: Huh7 HCV replicon luciferase reporter, 48 h; higher = more signal. A general note: In a reporter assay the amount or activity of a reporter protein is the signal.
In assay [3] the target is Left-right determination factor 2 (Homo sapiens) (UniProt O00292). The assay can be described thus: small molecules binding LEFTY2 protein – biochemical, small-molecule microarray, 635 nm fluorescence scan, primary screen (AID 1110). As to conditions: higher = more signal.
Chain of Left-right determination factor 2 (Homo sapiens) (O00292 whole entry, looked up): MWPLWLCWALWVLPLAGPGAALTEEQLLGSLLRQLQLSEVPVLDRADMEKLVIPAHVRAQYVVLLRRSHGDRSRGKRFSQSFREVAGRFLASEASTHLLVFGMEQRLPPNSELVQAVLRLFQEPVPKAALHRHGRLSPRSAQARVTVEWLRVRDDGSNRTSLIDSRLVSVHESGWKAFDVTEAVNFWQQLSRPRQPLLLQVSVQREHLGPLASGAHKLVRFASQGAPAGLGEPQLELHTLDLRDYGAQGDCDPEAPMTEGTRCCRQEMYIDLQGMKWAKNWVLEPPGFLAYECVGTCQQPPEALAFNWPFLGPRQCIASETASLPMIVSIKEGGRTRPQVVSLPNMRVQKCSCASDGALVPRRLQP
Assay [4] deals with Calmodulin-1 (Homo sapiens) (UniProt P0DP23). Kind of assay: small molecules binding calmodulin-1 with EGTA – biochemical, small-molecule microarray, Cy5-labelled CALM1, profiling panel (AID 1111).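 Note: labelled calmodulin applied in Tris saline Tween buffer holding calcium plus EGTA and DTT.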 As to conditions: Cy5-CALM1 binding fluorescence, higher = more signal.
Assay [5] shares this target. The assay can be described thus: small molecules binding Ca-loaded calmodulin-1 – biochemical, small-molecule microarray, Cy5-labelled CALM1, plus calcium, artefact control for SMM control-protein annotation, profiling panel (AID 1112).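 Note: score merges spot fluorescence with signal to noise from triplicate slides.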 The following applies: Cy5-CALM1 binding fluorescence, higher = more signal.
The nature of assay [6]: probe aWnt5a binding to arrayed compounds – biochemical, biotinylated probe, 635/667 nm fluorescence, primary screen (AID 1113).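 Note: score merges 667 nm fluorescence intensity with signal-to-noise per printed feature.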 As to conditions: small-molecule microarray, higher = more signal.
A short description of assay [7]: probe aShh binding to arrayed compounds – biochemical, biotinylated probe, 635/667 nm fluorescence, primary screen (AID 1114).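 Note: probe is biotin-labelled aShh protein from a stem cell growth factor screen; measures binding of labelled protein to compounds printed on the slide; score merges feature fluorescence at 667 nm with signal-to-noise.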 The following applies: small-molecule microarray, higher = more signal.
Assay [8] is described as follows: probe aNog binding to arrayed compounds – biochemical, biotinylated probe, 635/667 nm fluorescence, primary screen (AID 1115).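 Note: probe is biotinylated aNog protein used at 0.15 µg/mL for 1 h at 4 C; z-score combines 667 nm fluorescence of each spot with its signal to noise.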 As to conditions: small-molecule microarray, higher = more signal.
The target of assay [9] is Torsin-1A-interacting protein 1 (Homo sapiens) (UniProt Q5JTV8). The assay can be described thus: compound microarray binding of lysate hLAP1 – cell lysate, small-molecule microarray, COS7 lysate, 635/667 nm fluorescence, primary screen (AID 1116). The following applies: 635 nm fluorescence, higher = more signal.
Chain of Torsin-1A-interacting protein 1 (Homo sapiens) (Q5JTV8 whole entry, looked up): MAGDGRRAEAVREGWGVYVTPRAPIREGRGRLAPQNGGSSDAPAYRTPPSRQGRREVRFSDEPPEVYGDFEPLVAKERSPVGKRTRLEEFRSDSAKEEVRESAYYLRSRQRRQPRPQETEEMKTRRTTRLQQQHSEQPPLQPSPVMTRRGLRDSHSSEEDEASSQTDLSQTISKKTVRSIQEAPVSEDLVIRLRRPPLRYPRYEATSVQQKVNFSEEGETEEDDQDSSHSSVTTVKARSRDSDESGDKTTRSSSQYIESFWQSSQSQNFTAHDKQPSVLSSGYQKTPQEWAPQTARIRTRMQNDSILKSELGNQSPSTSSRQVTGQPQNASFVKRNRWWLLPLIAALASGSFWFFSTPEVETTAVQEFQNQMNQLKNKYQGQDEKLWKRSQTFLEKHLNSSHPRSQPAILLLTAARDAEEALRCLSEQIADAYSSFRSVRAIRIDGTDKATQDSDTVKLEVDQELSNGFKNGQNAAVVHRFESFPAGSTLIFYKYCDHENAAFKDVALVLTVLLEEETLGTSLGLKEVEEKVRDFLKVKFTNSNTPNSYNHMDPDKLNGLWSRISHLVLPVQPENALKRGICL
The target of assay [10] is Alpha-bungarotoxin (Bungarus multicinctus) (UniProt P60615). Kind of assay: compounds binding labelled alpha-BTX control protein – biochemical, small-molecule microarray, Alexa647 label, 635/667 nm fluorescence, artefact control for SMM control protein annotation, profiling panel (AID 1117). The following applies: alpha-BTX-A647 binding fluorescence, higher = more signal.
Chain of Alpha-bungarotoxin (Bungarus multicinctus) (P60615 whole entry, looked up): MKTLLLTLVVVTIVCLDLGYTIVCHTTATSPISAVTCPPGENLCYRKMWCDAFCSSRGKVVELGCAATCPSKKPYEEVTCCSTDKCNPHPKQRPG

`C#CCCCON=C1[C@H]2CCn3c(=O)n(C)c(=O)n3[C@H]2[C@H](O)[C@@H]2O[C@H]12`: the composite z-score in assay [1] is 0.371; in [3], 0.503; in assay [4], -0.266; in assay [5], -0.792; in [6], -0.0486; in [7], 0.0723. Besides, the values for the composite z-score in assay [8], in assay [9] and in assay [10] were 0.0762, 0.35 and 0.0727, respectively. Moreover, the z-score in assay [2] stood at 0.818.

As for `O=C1C[C@@H](O)[C@@H](O)[C@@H]2[C@@H]3C(=O)N(C[C@@H]4CCCO4)C(=O)[C@@H]3CC[C@@H]12`, the composite z-score in assay [1] was 0.27; in [3], 0.723; in assay [4] it was 0.187; in [5], -0.426; in assay [6], -0.0239; in [7] it was -0.106. Moreover, the composite z-score in assay [8] was -0.303; in assay [9], 0.119; in assay [10], 0.506. Besides, in assay [2], the z-score was -0.321.

Turning to `COC(=O)CC=C[C@@H](C)[C@@H]1C=C[C@H](O)[C@@H](CO)O1`, the composite z-score in assay [1] was 0.0429; in assay [3], 0.43; in assay [4], 0.367; in assay [5], -0.818; in [6], -0.154; in assay [7], 0.647. Further, the composite z-score in [8] is -0.546; in assay [9], 0.297; in assay [10], -0.139. Further, the z-score in assay [2] was -0.0733.

Consider `CC(C)=CCCC(C)=CCON=C1C[C@@H](O)[C@@H](O)[C@@H]2[C@@H]3C(=O)N(C(C)(C)C)C(=O)[C@@H]3CC[C@@H]12`, for which the composite z-score in assay [1] was 0.0739; in assay [3], 0.542; in [4], -0.195; in assay [5] it was -0.608; in [6], -0.0203; in [7] it was -0.0626. In addition, the composite z-score in assay [8] is -0.116; in [9], 0.1; in assay [10], 0.372. Moreover, in [2], the z-score is -0.0781.

`O=c1n(Cc2cc3c(cc2Cl)OCO3)c(=O)n2n1CC[C@@H]1C(=NOCc3ccccc3)[C@H]3O[C@H]3[C@@H](O)[C@@H]12`: the composite z-score is 0.439 in assay [1]; 0.582 in [3]; 0.0528 in assay [4]; -0.827 in assay [5]; -0.152 in assay [6]; -0.34 in [7]. In addition, the composite z-score in assay [8] is -0.519; in [9], 0.157; in assay [10] it was -0.0536. This molecule had a z-score in assay [2] of 0.51.

Take `O=C(NN=C1C[C@@H](O)[C@@H](O)[C@@H]2[C@@H]3C(=O)N(Cc4ccccc4)C(=O)[C@@H]3CC[C@@H]12)OCc1ccccc1`: the composite z-score in assay [1] was -0.572; in [3], 0.401; in assay [4], -0.619; in assay [5], -0.786; in assay [6], -0.143; in assay [7], -0.197. Besides, the composite z-score in [8] was -0.223; in assay [9], -0.0694; in assay [10], 0.0077. Besides, the z-score in assay [2] was determined as 0.104.

Consider `Cc1ccc(S(=O)(=O)NC(CCc2ccccc2)CC(=O)C(C)(C)C)cc1` (stereo not given), for which the composite z-score in assay [1] is 0.52; in assay [3] it was 0.445; in [4], -0.0921; in [5], -0.418; in [6], -0.125; in [7] it was 0.304. For the same molecule, the composite z-score in assay [8] was -0.0626; in assay [9] it was -0.0055; in assay [10] it was 0.369. In assay [2], this molecule had a z-score of -2.04.

As for `CCCCC#C[C@@H]1C=C[C@H](Oc2ccc(C(=O)OC)cc2)[C@@H](COC(=O)OCC)O1`, the composite z-score in assay [1] was 0.42; in assay [3] it was 0.494; in [4] it was -0.184; in [5], -0.581; in assay [6], -0.0735; in assay [7] it was -0.2. Also, the composite z-score amounted to 0.129 in assay [8], 1.19 in [9] and 0.807 in [10]. The molecule further showed a z-score in assay [2] of -3.22.

Regarding `COC(=O)CC=C[C@@H](C)[C@@H](C=NO[C@H](C)c1cn([C@H](CO)Cc2ccccc2)nn1)OC`, the composite z-score in assay [1] was 0.319; in [3] it was 1.1; in [4], -1.03; in [5] it was -1.24; in assay [6], -0.0179; in assay [7], -0.138. The composite z-score in assay [8] is -0.191; in [9] it was 0.427; in [10], 0.608. In addition, the z-score in assay [2] is -1.3.

With `O=C1C=C[C@@H](O)[C@@H]2[C@@H]3C(=O)N(c4ccc(F)cc4F)C(=O)[C@@H]3CC[C@@H]12`, the composite z-score was 0.229 in [1]; 0.237 in [3]; 0.269 in [4]; -0.282 in assay [5]; -0.0405 in [6]; -0.153 in assay [7]. The results for the composite z-score in [8], in assay [9] and in assay [10] were -0.252, 0.804 and 0.0764, respectively. The molecule further had a z-score in [2] of -0.578.

As to `O=C(NN=C1C[C@@H](O)[C@@H](O)[C@@H]2[C@@H]3C(=O)N(C4CCCCC4)C(=O)[C@@H]3CC[C@@H]12)OCc1ccccc1`, the composite z-score in assay [1] is -0.671; in assay [3], 0.482; in assay [4], -0.367; in assay [5], -0.606; in assay [6], -0.115; in assay [7], 0.0156. For the same molecule, the composite z-score is -0.0522 in [8], -0.534 in assay [9] and -0.0382 in [10]. This molecule also gave a z-score in assay [2] of -0.771.

Take `CO[C@H]1COC(=O)[C@@H](C)COC(=O)[C@H](COCc2ccccc2)NC(=O)CC=C[C@H]1C`: the composite z-score in [1] was -1.39; in assay [3] it was 1.23; in assay [4], -3.3; in [5], -3.53; in assay [6], -0.247; in [7], 0.0062. For the same molecule, the composite z-score was 0.0139 in assay [8], -0.526 in [9] and -0.445 in assay [10]. For the same molecule, in assay [2], the z-score is -0.292.

As for `CC(C)=CCCC(C)=CCON=C1C[C@@H](O)[C@@H](O)[C@@H]2[C@@H]3C(=O)N(Cc4ccccc4)C(=O)[C@@H]3CC[C@@H]12`, the composite z-score in [1] was 0.209; in [3] it was 1.08; in assay [4], -0.488; in [5], -1.32; in [6], -0.154; in [7] it was -0.214. Also, the values for the composite z-score in assay [8], in assay [9] and in assay [10] were -0.0709, 0.712 and 0.398, respectively. The z-score in assay [2] stood at 0.45.

Turning to `C#CCCCON=C1[C@H]2CCn3c(=O)n(-c4ccccc4)c(=O)n3[C@H]2[C@H](O)[C@@H]2O[C@H]12`, the composite z-score is 0.438 in assay [1]; 0.602 in [3]; -0.312 in assay [4]; -0.273 in assay [5]; -0.0792 in [6]; -0.0146 in assay [7]. Besides, the composite z-score in assay [8] was -0.17; in assay [9], -0.131; in [10] it was 0.515. In assay [2], this molecule registered a z-score of -2.97.

For `CO[C@H]1COC(=O)CC=C[C@@H](C)[C@H](NS(=O)(=O)c2ccc(C)cc2)COC(=O)CCC[C@@H]1C`, the composite z-score in assay [1] is 0.106; in assay [3], 0.8; in assay [4], -0.789; in assay [5] it was -1.3; in assay [6], -0.154; in assay [7], -0.188. The results for the composite z-score in [8], in [9] and in [10] were -0.321, 0.784 and 0.493, respectively. This molecule yielded a z-score in [2] of -2.24.

Turning to `O=C(NN=C1C[C@@H](O)[C@@H](O)[C@@H]2[C@@H]3C(=O)N(C[C@@H]4CCCO4)C(=O)[C@@H]3CC[C@H]12)OCc1ccccc1`, the composite z-score in [1] was -0.453; in assay [3], -0.156; in assay [4], 0.0715; in [5], 0.226; in assay [6], 0.0377; in assay [7], -0.0146. Also, the results for the composite z-score in assay [8], in assay [9] and in assay [10] were 0.154, 0.349 and 0.275, respectively. In assay [2], this molecule gave a z-score of 1.16.

Turning to `COc1cccc([C@@H]2Oc3ccc(OC)cc3C(=O)[C@H]2O)c1`, the composite z-score in [1] was 0.0299; in [3], 0.386; in assay [4], 0.111; in assay [5], -0.397; in assay [6], -0.157; in [7], -0.0211. Moreover, the composite z-score in [8] was -0.519; in assay [9] it was -0.0655; in assay [10] it was 1.11. In addition, the z-score in assay [2] stood at 2.25.

On to `CC(=O)OC[C@H]1OC(ON=CC[C@@H]2C=C[C@H](OC(C)=O)[C@@H](COC(C)=O)O2)[C@H](OC(C)=O)[C@@H](OC(C)=O)[C@@H]1OC(C)=O` (stereo not given in full), for which the composite z-score was 0.781 in assay [1]; 0.624 in [3]; -0.0804 in assay [4]; -0.819 in assay [5]; -0.0957 in [6]; -0.154 in [7]. Further, the results for the composite z-score in assay [8], in assay [9] and in assay [10] were -0.144, -0.0191 and -0.461, respectively. The z-score in [2] was -0.3.
